Our source for the max response, negative = inhibition and Potency values is PubChem BioAssay AID2161 (National Center for Advancing Translational Sciences (NCATS), 2009).

Molecules are shown by their SMILES. “And” between values parts separate entries of the source, which are not always exact repeats. Equal entries are not always repeated. This is one part of the list. Unmarked numbers belong to inactive results. The source made the active and inactive calls. Calls come from the whole dose curve; as a rule, active = well fitted inhibition curve with a large enough effect; inactive = no such curve, though single readings can be large or run the other way.
Note: nearly all actives have a fitted effect of over 35% in size.
Potency is the fitted concentration of half-maximal effect.
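Throughout, for max response, negative = inhibition: 0% = no-compound wells and -100% = no-enzyme wells.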

Chain of Papain (Carica papaya) (P00784 whole entry, looked up): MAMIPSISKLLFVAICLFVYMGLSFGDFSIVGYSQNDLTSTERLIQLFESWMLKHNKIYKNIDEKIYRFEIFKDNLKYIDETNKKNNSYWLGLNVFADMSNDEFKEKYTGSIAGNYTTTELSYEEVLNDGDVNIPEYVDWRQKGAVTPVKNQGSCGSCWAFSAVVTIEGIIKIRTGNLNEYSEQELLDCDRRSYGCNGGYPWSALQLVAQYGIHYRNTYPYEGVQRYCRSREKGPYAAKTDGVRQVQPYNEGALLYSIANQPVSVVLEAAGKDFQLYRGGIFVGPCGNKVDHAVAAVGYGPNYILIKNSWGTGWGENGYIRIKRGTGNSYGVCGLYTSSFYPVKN

The target in this test is Papain (Carica papaya) (UniProt P00784). Nature of the test: qHTS Assay for Inhibitors of Papain: Counterscreen for Cruzain Assay. As to conditions: purified papain, Z-FR-AMC fluorescence cleavage; max response, negative = inhibition: hits give low values. An excerpt:
Assay Provider: Shoichet, Brian; University of California, San Fancisco Screening Center PI: Austin, C.P. Screening Center: NIH Chemical Genomics Center [NCGC] The following papain assay is a counterscreen for a related protein cruzain (AID: 1478). Cruzain is a cysteine protease from the tropical parasite Trypanosoma cruzi. Activity against papain was used to help prioritize chemical series active against cruzain. Papain is a closely related cysteine protease known to utilize the same Z-FR-AMC fluorogenic substrate as cruzain. The fluorogenic assay used for cruzain was utilized here as well, with the exception of the reducing agent, which was 5 mM cystein here instead of DTT. Fluorogenic coumarin-based Z-FR-AMC substrate was used; proteolytic cleavage releases AMC, whose fluorescence is measured at 360 nm excitation and 450 nm emission. Purified papain was supplied by the labs of Profs. James McKerrow and Brian Shoichet, UC San Francisco. This assay had 0.01% Triton X-100 concentration.
Buffer: 100 mM Sodium Acetate, pH 5.5, 5 mM DTT, Triton X-100 concentration: 0.01%. Reagents/Controls: Buffer in columns 3 and 4 as negative control (no enzyme). Substrate solution: 2 uM final concentration of Z-FR-AMC (catalog number I-1160, Bachem) dispensed throughout the plate. Enzyme: 12 nM Papain final concentration. Assay Steps: Three uL of enzyme or buffer were dispensed to 1536-well Greiner black solid bottom plates. Compounds and controls (23 nL) were transferred via Kalypsys PinTool. The plates were incubated for 15 min at room temperature, and then 1 uL of substrate solution was added to start the reaction. The plates were immediately transferred to and read 4 times every 30 seconds for 2 min on ViewLux High-throughput CCD imager (Perkin-Elmer) using 360 nm excitation and 450 nm emission fluorescence protocol. The fluorescence intensity difference between the third and the first time points (time lapse of 60 seconds) was used to compute reaction progress. Data was normalized to neutral (no compound) and negative (no enzyme) controls.
Consider `c1ccc2cc3c(NCCN4CCOCC4)ccnc3cc2c1`, for which the max response, negative = inhibition was -50.2%. As to `O=C1OC(/C=C/c2ccccc2)=NC/1=C/c1ccco1`, the max response, negative = inhibition is -2.34%. Turning to `Cc1ccc(SCCC(=O)OCC(=O)Nc2ncc(Cl)cc2Cl)cc1`, the max response, negative = inhibition was -6.29%. Regarding `C=CCNC(=O)c1ccc2nc(-c3ccco3)c(-c3ccco3)nc2c1`, the max response, negative = inhibition was -64.7%.

`CC(C)C[C@H](NC(=O)[C@@H]1O[C@H]1C(=O)O)C(=O)NCCCCN=C(N)N`: the Potency is 0.01 µM (active). Consider `N#Cc1nc(N)nc(N(c2ccccc2)c2ccccc2)n1`, for which the Potency is 8.91 µM (active) and 11.2 µM (active). Take `CCN(CC)c1nc(C#N)nc(OC)n1`: the Potency was 5.01 µM (active). Consider `Cc1ccc(-c2c3c(=O)n(C)c(=O)n(C)c3cn2-n2cnnc2)cc1`, for which the Potency is 28.2 µM (active). On the same count and under the same terms, as for `N#Cc1nc(Nc2cc(F)cc(Cl)c2)nc(NC2CCCC2)n1`, the figure is 1.12 µM (active).

Regarding `Cn1c(C(=O)NCCN2CCc3ccccc3C2)cc2c(=O)[nH]c3ccccc3c21`, the max response, negative = inhibition was -20.9%. On to `C=CC(=O)c1ccc2ccccc2c1`, for which the Potency is 12.6 µM (active). For the compound `CCCCNC(=O)Cn1c(SCc2cccc(Cl)c2)nc2ccncc21`, the max response, negative = inhibition was -12%. For the compound `O=C(OCN1C(=O)c2ccccc2C1=O)/C(=C\c1ccco1)NC(=O)c1ccccc1`, the max response, negative = inhibition was -35.6%.

On to `CCc1ccc(OCCCn2c(CCCNC(=O)C3CCCCC3)nc3ccccc32)cc1`, for which the max response, negative = inhibition was -1.28%. As for `N#Cc1nc(Nc2cccc(Cl)c2)nc(NC2CCCC2)n1`, the Potency was 0.891 µM (active).
